Experimental data published in PubChem BioAssay AID1851 (National Center for Advancing Translational Sciences (NCATS), 2009).
About 4,000 (25%) of roughly 16,000 compounds were called active. Not shown: some 26% with an inconclusive outcome. Calls come from the whole dose curve; as a rule, active = well fitted curve in the direction sought with a large enough effect; inconclusive = small, poorly fitted or top-dose-only effect, or effect the other way; inactive = no such curve, though single readings can be large or run the other way. Not all results are given here.

Target: Cytochrome P450 2C9 (Homo sapiens) (UniProt P11712)
Sequence (P11712 whole entry, looked up): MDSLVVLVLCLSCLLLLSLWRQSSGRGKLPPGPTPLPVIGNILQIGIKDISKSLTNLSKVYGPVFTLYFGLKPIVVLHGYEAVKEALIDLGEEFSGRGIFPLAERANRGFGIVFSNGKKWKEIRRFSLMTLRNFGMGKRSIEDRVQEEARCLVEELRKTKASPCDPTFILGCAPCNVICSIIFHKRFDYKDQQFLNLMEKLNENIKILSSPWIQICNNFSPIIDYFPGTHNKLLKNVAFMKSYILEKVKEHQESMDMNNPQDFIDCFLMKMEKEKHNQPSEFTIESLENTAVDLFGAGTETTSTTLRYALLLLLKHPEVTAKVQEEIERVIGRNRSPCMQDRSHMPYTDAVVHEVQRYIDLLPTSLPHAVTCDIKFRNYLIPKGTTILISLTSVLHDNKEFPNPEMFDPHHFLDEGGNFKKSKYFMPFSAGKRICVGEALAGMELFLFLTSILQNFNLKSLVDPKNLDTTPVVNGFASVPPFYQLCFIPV
Assay: Cytochrome panel assay with activity outcomes
Conditions: recombinant CYP, pro-luciferin dealkylation, luminescence, p450-cyp2c9; series mostly up to 57.1 µM
% is set by controls: 0 for no effect and ±100 for the full control effect.

Q: For COc1cccc(-c2nnc3sc(-c4ccc(C)cc4)nn23)c1, which AC50 is on record?
A: Its AC50 is 10 µM (active).

Q: How did the AC50 turn out when COc1cccc(/C=N\NC(=O)c2cc(OCC(F)(F)F)ccc2OCC(F)(F)F)c1 was run?
A: Its AC50 is “inactive”.

Q: With O=C(O)/C=C\c1cnc[nH]1 as the compound, how does the AC50 read?
A: The AC50 was “inactive”.

Q: C/C(=N\OC(=O)c1ccc(F)cc1)c1nccs1 was tested. Which AC50 did it give?
A: Its AC50 is “inactive”.

Q: For CC1=C/C(=C(/c2ccc(O)c(C)c2)c2ccccc2C(=O)O)C=CC1=O, which AC50 is on record?
A: The AC50 was 0.01 µM (active).

Q: Which AC50 does the source give for CN1CCN(C(=O)c2ccc(-n3cccc3)cc2)CC1 here?
A: The AC50 was “inactive”.

Q: For CCCOc1ccc(CSC(CC(=O)O)C(=O)O)cc1 (stereo not given), which AC50 is on record?
A: The AC50 was “inactive”.

Q: How did the AC50 turn out when CCN1CCN(CC(=O)N2c3ccccc3CC2C)CC1 (stereo not given) was run?
A: Its AC50 is “inactive”.

Q: How did the AC50 turn out when COc1ccc(N=C2S/C(=C\c3ccc(C)s3)C(=O)N2CC(C)C)cc1 was run?
A: Its AC50 is 7.08 µM (active).

Q: For Fc1ccc(-c2[nH]ncc2-c2nnnn2-c2ccccc2)c(F)c1, which AC50 is on record?
A: Its AC50 is 7.94 µM (active).

Q: With COc1ccc(NC(=O)CC#N)cc1OC as the compound, how does the AC50 read?
A: The AC50 was “inactive”.

Q: Which AC50 does the source give for COc1ccc(Nc2ncnc3sc(-c4ccccc4)cc23)cc1 here?
A: Its AC50 is 3.98 µM (active).

Q: Which AC50 does the source give for CSc1ccc2c(c1)[C@H](N1CCN(C)CC1)Cc1ccccc1S2 here?
A: Its AC50 is “inactive”.

Q: For N#Cc1c(SCC(N)=O)nsc1SCc1ccccc1Cl, which AC50 is on record?
A: The AC50 was 11.2 µM (active).

Q: How did the AC50 turn out when COc1ccc(NC(=O)N2CC3(CCN(C(=O)c4cccn4C)CC3)C2)cc1 was run?
A: The AC50 was “inactive”.

Q: CCCC/C=C/C(NC(=O)c1ccccc1)c1ccccc1 (stereo not given) was tested. Which AC50 did it give?
A: The AC50 was 10 µM (active).

Q: How did the activity, negative = inhibition turn out when COc1ccc2[nH]cc(CCNc3cc(-c4ccc(C(=O)N(C)C)cc4)ncn3)c2c1 was run?
A: The activity, negative = inhibition was 8.96% [at 2.29 µM] (inactive).

Q: For O=C(CN(Cc1ccccc1)S(=O)(=O)c1ccc2c(c1)OCCO2)N/N=C/c1ccc(F)cc1, which AC50 is on record?
A: The AC50 was 14.1 µM (active).

Q: With CCCCCCc1c(C[C@H](N)C(=O)O)o[nH]c1=O as the compound, how does the AC50 read?
A: Its AC50 is “inactive”.

Q: Which AC50 does the source give for Cc1nonc1NC(=O)N1CCCC1 here?
A: The AC50 was “inactive”.

Q: COc1cc(OC)cc(C(=O)NCC(=O)OC2CCOC2=O)c1 (stereo not given) was tested. Which AC50 did it give?
A: The AC50 was “inactive”.

Q: With CN(C)C(=O)c1ccc(-c2nccc(NCc3cccnc3)n2)cc1 as the compound, how does the activity, negative = inhibition read?
A: The activity, negative = inhibition was 5.1% [at 2.29 µM] (inactive).

Q: How did the AC50 turn out when O=C(O)C1=CC(=C(c2ccc(O)c(C(=O)O)c2)c2ccc(O)c(C(=O)O)c2)C=CC1=O was run?
A: The AC50 was 15.8 µM (active).

Q: COc1ccccc1CNc1cc(-c2ccccc2C)ncn1 was tested. Which activity, negative = inhibition did it give?
A: Its activity, negative = inhibition is -15.1% [at 2.29 µM] (inactive).

Q: How did the AC50 turn out when COc1cccc(Nc2ncc3nc(-c4cccs4)c(=O)n(-c4ccccc4)c3n2)c1 was run?
A: The AC50 was “inactive”.

Q: COc1ccc(C2/C(=C(/O)c3ccccc3)C(=O)C(=O)N2CC(C)O)c(OC)c1 (stereo not given) was tested. Which AC50 did it give?
A: Its AC50 is “inactive”.

Q: With CC(=O)N1CCC2(CCN(Cc3ccccc3)CC2)CC1 as the compound, how does the AC50 read?
A: Its AC50 is “inactive”.

Q: For Fc1ccc(Cn2c(SCc3ccc(F)c(C(F)(F)F)c3)nnc2C(F)(F)F)cc1, which AC50 is on record?
A: Its AC50 is 7.08 µM (active).

Q: For CN(C)c1ccccc1CN1CCCN(Cc2ccccc2N(C)C)C1c1ccncc1, which activity, negative = inhibition is on record?
A: The activity, negative = inhibition was -12% [at 11.4 µM] (inactive).

Q: How did the AC50 turn out when C=C(C)c1cccc(C(C)(C)NC(=O)Nc2cc(C)ccc2OC)c1 was run?
A: Its AC50 is 10 µM (active).
